Data: PubChem BioAssay (Tox21)
Inconclusive results are not listed. Entries that show only a call come without a potency. Calls of active or inactive are those of the source. Unless noted, calls follow the shape of the dose curve; as a rule, active = well fitted curve in the direction sought with a large enough effect in the repeat runs; inconclusive = weak or mixed curves; inactive = no such curve, though single readings can be large; an effect the other way counts as inactive or inconclusive.

How the values were obtained:
[1] = qHTS assay to identify small molecule antagonists of the vitamin D receptor (VDR) signaling pathway - cell viability counter screen (AID 743225); also: nearly all actives have a fitted effect of over 50% in size
Procedure, shortened: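 Cytotoxicity toward the VDR-bla HEK 293T line was scored by ATP-based CellTiter-Glo luminescence, read in the wells already used for the beta-lactamase readout after 16 h compound treatment under 3 nM 1-alpha,25-dihydroxyvitamin D3 stimulation.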

[2] = qHTS assay to identify small molecule agonists of the NFkB signaling pathway - cell viability counter screen (AID 1159515; calls by dose curve; also: series mostly up to about 61 µM; nearly all actives have a fitted effect of over 55% in size)
Procedure, shortened: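 Multiplexed viability readout: after the 5 hr compound exposure and 1.5 hr FRET substrate step, CellTiter-Glo reagent went into the same NFkB-bla ME-180 wells; ATP luminescence was measured after 30 min at room temperature.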

[3] = qHTS assay to identify small molecule agonists of the endoplasmic reticulum stress response signaling pathway (AID 1159516; active = well fitted activation curve with a large enough effect in the signal ratio in the repeat runs, not every such curve was filed as active; the % refers to the signal ratio)
Procedure, shortened: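 Tox21 10K library screened in quantitative HTS format on ESRE-bla HeLa cells, a beta-lactamase reporter under ER stress response element control; 5 hr treatment, FRET read.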

[4] = qHTS assay to identify small molecule agonists of the endoplasmic reticulum stress response signaling pathway - cell viability counter screen (AID 1159517; calls by dose curve; also: series mostly up to about 61 µM; nearly all actives have a fitted effect of over 50% in size)
Procedure, shortened: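 Cells, HeLa ESRE-bla; density, 1,500/well; dosing, 5 hr at 37 C, 5% CO2; readout, CellTiter-Glo luminescence after 30 min RT.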

[5] = qHTS assay to identify small molecule antagonists of the retinoid-related orphan receptor gamma (ROR-gamma) signaling pathway - cell viability counter screen (AID 1159520); also: nearly all actives have a fitted effect of over 50% in size
Procedure, shortened: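 Cytotoxicity was read from cellular ATP (CellTiter-Glo luminescence) after 16 hr at 37 C with 1 uM doxycycline induction. The inducer was added 2 hr after compound transfer to Tet-on ROR gamma CHO cells.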

[6] = qHTS assay to identify small molecule agonists of the AP-1 signaling pathway - cell viability counter screen (AID 1159525; calls by dose curve; also: nearly all actives have a fitted effect of over 55% in size)
Procedure, shortened: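 Luminescent ATP readout (Cell Titer Glo, 30 min RT), normalised to DMSO and tetra n-octyl ammonium bromide controls. Cells were ME-180 AP-1-bla in 0.5% dialyzed FBS Opti-MEM, with a 5 h, 37 °C compound exposure.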

[7] = qHTS assay to identify small molecule agonists of the AP-1 signaling pathway (AID 1159526; calls by dose curve)
[8] = qHTS assay to identify small molecule agonists of the RXR signaling pathway - cell viability counter screen (AID 1159529); also: nearly all actives have a fitted effect of over 50% in size; also: potency is read from the fitted curve at half-maximal effect
Procedure, shortened: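 Tox21 10K compounds were tested for cytotoxicity against GeneBLAzer RXR-alpha HEK 293T cells grown in 2% charcoal-stripped FBS. Exposure lasted 16 hr at 37 C, 5% CO2; viability read by CellTiter-Glo luminescence.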

[9] = qHTS assay to identify small molecule antagonists of the retinoid acid receptor (RAR) signaling pathway - cell viability counter screen (AID 1159551); also: nearly all actives have a fitted effect of over 35% in size
Procedure, shortened: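 Cytotoxicity counter screen in C3RL4 cells: 6 h compound exposure with 1 uM retinol (final), viability from cellular ATP by luminescence.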

[10] = qHTS assay to identify small molecule antagonists of the retinoic acid receptor (RAR) signaling pathway (AID 1159552; also: nearly all actives have a fitted effect of over 50% in size)
Procedure, shortened: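 Overnight-plated C3RL4 reporter cells get compound, then retinol to 1 uM final; plates sit 6 hr at 37 C, 5% CO2. A luciferase reagent is added and light output recorded after 30 min at room temperature.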

[11] = qHTS assay to identify small molecule agonists of the retinoic acid receptor (RAR) signaling pathway (AID 1159553)
Procedure, shortened: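 Agonist activity was scored in C3RL4 cells bearing a retinoic acid response element luciferase construct. Cells were treated with compounds for 6 hr at 37 C, and luciferase signal was measured as luminescence.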

[12] = target: Nuclear receptor ROR-gamma (Homo sapiens) (UniProt P51449); assay: qHTS assay to identify small molecule antagonists of the retinoid-related orphan receptor gamma (ROR-gamma) signaling pathway (AID 1159521)
Procedure, shortened: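 Readout: ONE-Glo luciferase luminescence, 30 min at room temperature. System: Tet-on RORγ CHO, RORE-LUC. Sequence: compound 2 h, doxycycline 1 uM final, 16 h at 37 C.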

[13] = qHTS assay to identify small molecule antagonists of the estrogen related receptor (ERR) signaling pathway from Tox21 library - cell viability counter screen (AID 1224834); also: nearly all actives have a fitted effect of over 30% in size
Procedure, shortened: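 Cytotoxicity of test substances is gauged in the same ERR cells used for the antagonist screen, after 17.5 h of compound treatment at 37 C, by CellTiter-Fluor fluorescence measured after 30 min.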

[14] = target: Retinoic acid receptor RXR-alpha (Homo sapiens) (UniProt P19793); assay: qHTS assay to identify small molecule agonists of the RXR signaling pathway (AID 1159527; calls by dose curve; also: nearly all actives have a fitted effect of over 35% in size)
Chain of Retinoic acid receptor RXR-alpha (Homo sapiens) (P19793 whole entry, looked up): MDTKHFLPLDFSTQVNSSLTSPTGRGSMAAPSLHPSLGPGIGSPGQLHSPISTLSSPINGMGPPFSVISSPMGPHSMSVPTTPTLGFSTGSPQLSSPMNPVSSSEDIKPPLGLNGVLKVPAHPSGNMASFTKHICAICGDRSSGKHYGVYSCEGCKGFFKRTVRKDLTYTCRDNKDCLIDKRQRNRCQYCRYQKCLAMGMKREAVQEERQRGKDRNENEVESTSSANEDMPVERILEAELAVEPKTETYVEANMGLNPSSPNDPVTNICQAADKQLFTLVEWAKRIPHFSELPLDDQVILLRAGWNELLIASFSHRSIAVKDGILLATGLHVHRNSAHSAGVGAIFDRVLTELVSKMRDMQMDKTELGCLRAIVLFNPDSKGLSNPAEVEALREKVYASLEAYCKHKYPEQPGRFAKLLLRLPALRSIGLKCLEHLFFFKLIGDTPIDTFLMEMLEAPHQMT
Procedure, shortened: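 Reporter activation is measured as beta-lactamase activity via FRET substrate cleavage (emission 460/530 nm) in HEK 293T cells expressing an RXR-alpha-driven bla construct, following 16 hr compound exposure at 37 C.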

[15] = qHTS assay to identify small molecule antagonists of the estrogen related receptor (ERR) signaling pathway - cell viability counter screen (AID 1224818);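 also: series mostly up to about 46 µM; viability measured after 17.5 h of compound exposure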
Procedure, shortened: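 Cells carrying the ERR pathway reporter were seeded and incubated for 6 hours before compound addition. After a 17.5-hour exposure at 37 C, live-cell protease activity was measured by CellTiter-Fluor fluorescence following 30 minutes of incubation.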

[16] = qHTS assay to identify small molecule antagonists of the estrogen related receptor signaling pathway with the pleiotropic PPARgamma coactivator (PGC) cell viability counter screen (AID 1224822;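 also: series mostly up to about 46 µM; viability read after 17.5 h compound exposure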)
Procedure, shortened: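 Seed PGC/ERR cells (2,000/well); incubate 6 h at 37 C/5% CO2; pin-transfer compounds in DMSO; incubate 17.5 h at 37 C; add CellTiter-Fluor; after 30 min read fluorescence.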

| SMILES | Potency [1] | Potency [2] | Potency [3] | Potency [4] | Potency [5] | Potency [6] | Potency [7] | Potency [8] | Potency [9] | Potency [10] | Potency [11] | Potency [12] | Potency [13] | Potency [14] | Potency [15] | Potency [16] |
| --- | --- | --- | --- | --- | --- | --- | --- | --- | --- | --- | --- | --- | --- | --- | --- | --- |
| CCCN | inactive | inactive | inactive | inactive | inactive | inactive | inactive | inactive | inactive | inactive | inactive | – | – | – | – | – |
| CCC1COC(Cn2cncn2)(c2ccc(Cl)cc2Cl)O1 (stereo not given) | inactive | inactive | inactive | inactive | inactive | inactive | inactive | inactive | – | – | inactive | – | – | – | – | – |
| CC(C)c1c(CN(C)C(C)Cc2ccccc2)n(C)n(-c2ccccc2)c1=O (stereo not given) | inactive | inactive | inactive | inactive | inactive | inactive | inactive | inactive | – | inactive | inactive | – | – | – | – | – |
| C[C@H]1[C@H](c2ccc(Cl)cc2)SC(=O)N1C(=O)NC1CCCCC1 | – | inactive | inactive | inactive | – | inactive | inactive | inactive | inactive | inactive | inactive | 48.6 µM (active) | – | – | – | – |
| COP(=S)(OC)Oc1nc(Cl)c(Cl)cc1Cl | inactive | inactive | inactive | inactive | inactive | inactive | – | – | inactive | inactive | inactive | – | inactive | – | – | – |
| Oc1cccc(Cl)c1Cl | inactive | inactive | inactive | inactive | inactive | inactive | – | 49.2 µM (active) | inactive | inactive | inactive | – | inactive | – | – | – |
| C[C@]12CC[C@H]3[C@@H](CCC4=CC(=O)CC[C@@H]43)[C@@H]1CC[C@@H]2OC(=O)CCc1ccco1 | – | inactive | inactive | inactive | inactive | inactive | – | 23.9 µM (active) | inactive | inactive | inactive | – | inactive | – | – | – |
| COc1ccc(Cc2nccc3cc(OC)c(OC)cc23)cc1OC | inactive | inactive | inactive | inactive | – | inactive | inactive | inactive | inactive | inactive | inactive | 4.22 µM (active) | – | inactive | inactive | inactive |
